Consider 13 compounds from PubChem BioAssay.

Activity calls are given as the source filed them. Unless noted, how the calls were made is not given here.

Assay [1] can be described thus: HepG2 liver cancer cell viability effects, profiling panel, resazurin fluorescence, 24 h, PK04 Diversity Set (AID 1172). Further: test concentration not given here. The following applies: higher = more signal. (In general: Alamar Blue is a resazurin reagent that responds to reducing activity.)
A short description of assay [2]: basal S. cerevisiae growth modulation, no modifier, primary screen, OD600, strain BY4716, 24 h, basal condition (AID 1173). The following applies: OD600, 24 h, higher = more signal, called active from +8 up or from −8 down.
Assay [3] is described as follows: MM1S myeloma cell viability, profiling panel, resazurin fluorescence, basal, 24 h, PK04 Diversity Set (AID 1174).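 Further: MM1S multiple myeloma cell line; test concentration not given here.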 The following applies: higher = more signal, called active from +8 up or from −8 down.
The target of assay [4] is Dihydroorotate dehydrogenase (quinone), mitochondrial (Plasmodium falciparum (isolate 3D7)) (UniProt Q08210). Description: PfDHODH enzyme inhibitors, primary screen, biochemical, C-terminal His tag, absorbance 600 nm (AID 1175).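 Further: recombinant parasite enzyme with a five histidine tag at its C terminus; test concentration not given here.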 Particulars: DCIP absorbance 600 nm, higher = more signal, called active from +8 up or from −8 down.
Dihydroorotate dehydrogenase (quinone), mitochondrial (Plasmodium falciparum (isolate 3D7)), sequence (Q08210 whole entry, looked up): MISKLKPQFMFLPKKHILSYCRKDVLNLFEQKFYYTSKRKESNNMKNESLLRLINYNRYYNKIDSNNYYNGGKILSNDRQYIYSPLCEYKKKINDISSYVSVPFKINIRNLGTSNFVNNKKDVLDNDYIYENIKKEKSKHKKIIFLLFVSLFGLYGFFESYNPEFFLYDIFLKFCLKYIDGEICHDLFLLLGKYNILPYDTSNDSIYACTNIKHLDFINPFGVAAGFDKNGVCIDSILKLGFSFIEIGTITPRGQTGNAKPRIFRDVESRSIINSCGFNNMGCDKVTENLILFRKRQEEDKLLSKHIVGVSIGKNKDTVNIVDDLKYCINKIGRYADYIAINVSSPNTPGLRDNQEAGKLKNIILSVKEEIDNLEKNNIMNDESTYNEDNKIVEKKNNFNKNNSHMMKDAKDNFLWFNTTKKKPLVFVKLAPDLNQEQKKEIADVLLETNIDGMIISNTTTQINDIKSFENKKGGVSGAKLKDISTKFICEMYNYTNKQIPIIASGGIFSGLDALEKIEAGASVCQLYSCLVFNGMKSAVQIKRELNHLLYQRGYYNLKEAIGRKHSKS
Assay [5] is described as follows: P. aeruginosa biofilm formation inhibitors, primary screen, strain PAO1, LB-PBS medium, absorbance 600 nm (AID 1176). Further: test concentration not given here. Particulars: P. aeruginosa PAO1 growth/biofilm, A600, 12 h; higher = more signal.
A short description of assay [6]: S. cerevisiae RM11-1a growth modifiers, primary screen, strain RM11-1a, OD600, basal, 24 h (AID 1177).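 Further: cultures grown under basal conditions with no added stressor; test concentration not given here.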 Particulars: OD600, 24 h, higher = more signal, called active from +8 up or from −8 down.
A short description of assay [7]: E. coli acrAB mutant growth effects, primary screen, E. coli filamentation inducers, strain DRC39, OD650, 24 h (AID 1178).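 Further: growth measured as culture turbidity by optical density at 650 nm; test concentration not given here.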 Particulars: higher = more signal, called active from +8 up or from −8 down.
Assay [8] is described as follows: E. coli acrAB mutant growth effects, primary screen, E. coli filamentation inducers, strain DRC39, OD650, 48 h (AID 1179).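 Further: screen aims at cell division blockers that make cells filament.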 The following applies: E. coli DRC39 delta-acrAB growth, higher = more signal, called active from +8 up or from −8 down.
Assay [9] can be described thus: RPMI8226 myeloma cell viability, profiling panel, resazurin fluorescence, basal, 24 h, PK04 Diversity Set (AID 1180).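 Further: RPMI8826 multiple myeloma cell line at 5000 cells per well; test concentration not given here.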 Particulars: higher = more signal.
The target in assay [10] is E3 ubiquitin-protein ligase XIAP (Homo sapiens) (UniProt P98170). Description: XIAP binders, primary screen, biophysical, small-molecule microarray, fluorescence 635 nm (AID 1181).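 Further: score merges 667 nm emission and signal to noise over triplicate slides.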 The following applies: small-molecule microarray binding, higher = more signal.
E3 ubiquitin-protein ligase XIAP (Homo sapiens), sequence (P98170 whole entry, looked up): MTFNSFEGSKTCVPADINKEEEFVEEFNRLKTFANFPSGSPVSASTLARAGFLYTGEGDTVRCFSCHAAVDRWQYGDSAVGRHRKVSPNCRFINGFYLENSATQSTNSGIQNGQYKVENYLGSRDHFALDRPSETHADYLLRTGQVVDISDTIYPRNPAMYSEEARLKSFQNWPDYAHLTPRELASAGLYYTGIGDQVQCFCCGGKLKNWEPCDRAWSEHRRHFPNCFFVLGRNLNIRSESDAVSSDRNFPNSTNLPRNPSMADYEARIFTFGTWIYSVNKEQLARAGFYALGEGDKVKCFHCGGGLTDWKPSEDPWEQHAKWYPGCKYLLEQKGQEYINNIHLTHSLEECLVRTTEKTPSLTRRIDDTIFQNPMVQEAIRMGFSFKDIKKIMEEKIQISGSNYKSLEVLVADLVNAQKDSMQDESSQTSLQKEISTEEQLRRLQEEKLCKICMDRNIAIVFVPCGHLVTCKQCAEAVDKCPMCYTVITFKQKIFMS

On to `[N-]=[N+]=NCc1ccccc1[C@@H]1OC(c2ccc(OCCCO)cc2)=N[C@]1(Cc1ccccc1N=[N+]=[N-])C(=O)O`, for which the z-score in assay [1] is 0.495; in assay [2] it was -3.6 (inactive); in assay [3], 0.589 (inactive); in assay [5], 1.42 (inactive); in assay [6] it was 0.783 (inactive); in assay [7], 2.32 (inactive). The z-score in [8] was 0.499 (inactive); in assay [9] it was -0.0845. The composite z-score in assay [4] was 0.454 (inactive); in [10] it was 0.104.
Consider `CO[C@H]1O[C@H](CO)[C@@H](OC(=O)Nc2ccc3c(c2)OCO3)[C@H](OC(=O)Nc2ccccc2-c2ccccc2)[C@H]1OC(=O)Nc1ccccc1-c1ccccc1`, for which the z-score in [1] is -2.5; in [2], 2.05 (inactive); in assay [3], -2.94 (inactive); in [5], 0.553 (inactive); in assay [6], 4.05 (inactive); in assay [7] it was 0.335 (inactive). Further, the z-score in [8] was -0.303 (inactive); in [9], -2.63. Besides, the figures for the composite z-score in assay [4] and in assay [10] were 0.656 (inactive) and 0.441, respectively.
Turning to `COC(=O)C[C@H]1O[C@@]2(C[C@@H]1[Si](C)(C)C)C(=O)N(C)c1ccccc12`, the z-score is 0.791 in [1]; -3.71 (inactive) in assay [2]; 1.41 (inactive) in assay [3]; 0.826 (inactive) in [5]; -3.42 (inactive) in assay [6]; 2.3 (inactive) in [7]. Also, the z-score in assay [8] is 0.92 (inactive); in assay [9] it was 0.904. Moreover, the composite z-score in assay [4] is -0.655 (inactive); in [10] it was -0.0966.
`CCOC(=O)C[C@H]1[C@H](OC(=O)c2cc3ccccc3oc2=O)[C@@H](NC(=O)CC(C)C)c2cc(OCCCO)ccc2N1C(=O)Cc1ccc(OC)cc1`: the z-score was -0.74 in assay [1]; -0.628 (inactive) in assay [2]; -0.233 (inactive) in [3]; -0.423 (inactive) in assay [5]; -0.746 (inactive) in [6]; -0.715 (inactive) in assay [7]. The z-score in [8] was -1.18 (inactive); in assay [9], -0.72. For the same compound, the composite z-score in assay [4] was -0.144 (inactive); in [10] it was -0.284.
`O=C1C[C@]2(c3ccc([N+](=O)[O-])cc3)C(=O)N(C3CC3)c3cc(CO)ccc3[C@H]2N1C1CCCCC1`: the z-score is 0.277 in assay [1]; 0.462 (inactive) in assay [2]; -0.0174 (inactive) in assay [3]; 0.475 (inactive) in assay [5]; 0.3 (inactive) in assay [6]; 0.0977 (inactive) in assay [7]. Also, the z-score in [8] was 0.284 (inactive); in assay [9] it was -0.34. For the same compound, the composite z-score is -3.75 (inactive) in assay [4] and -0.0286 in assay [10].
Turning to `O=C(NCCN1CCOCC1)[C@@H]1c2ccccc2C(=O)N(Cc2ccccc2C(F)(F)F)[C@H]1c1ccc(CO)cc1`, the z-score in assay [1] was 0.846; in assay [2], -0.139 (inactive); in [3], 1.17 (inactive); in [5], -0.342 (inactive); in assay [6], -0.276 (inactive); in assay [7], 0.394 (inactive). In addition, the z-score in assay [8] was 0.192 (inactive); in assay [9], 1.44. Moreover, the composite z-score is -0.899 (inactive) in assay [4] and 0.0487 in [10].
As to `CCCC[C@H]1OB(O)C[C@H]2C1=C(COc1ccccc1)C[C@H]1C(=O)C=CC(=O)[C@H]12`, the z-score in [1] is -0.149; in assay [2], -5.19 (inactive); in [3] it was -0.286 (inactive); in assay [5] it was 0.531 (inactive); in assay [6], -0.179 (inactive); in [7], 1.78 (inactive). Further, the figures for the z-score in [8] and in assay [9] were 0.715 (inactive) and 0.262, respectively. Also, the composite z-score in [4] was -0.973 (inactive); in assay [10] it was 0.0264.
`CN(C)C(=O)[C@@]1(Cc2ccccc2CN=[N+]=[N-])COC(c2ccc(OCCCO)cc2)=N1`: the z-score in assay [1] was 1.01; in assay [2], -4.86 (inactive); in assay [3], -1.19 (inactive); in assay [5] it was -0.732 (inactive); in assay [6] it was 3.73 (inactive); in assay [7], 1.04 (inactive). Besides, the z-score is 1.58 (inactive) in [8] and 0.196 in [9]. Further, the composite z-score in [4] is -0.311 (inactive); in [10] it was 0.153.
Take `COc1ccc([Si](C)(C)[C@H]2[C@H](CC(=O)N3Cc4ccccc4C[C@H]3CO)O[C@@]3(C(=O)N(c4ccccc4)c4ccccc43)[C@@H]2C)cc1`: the z-score was 0.635 in assay [1]; -1.89 (inactive) in assay [2]; -2.45 (inactive) in assay [3]; 0.0943 (inactive) in assay [5]; 0.578 (inactive) in assay [6]; 0.346 (inactive) in assay [7]. Further, the z-score in assay [8] was -0.288 (inactive); in assay [9], -2.1. The results for the composite z-score in assay [4] and in [10] were -1.05 (inactive) and -0.209, respectively.
With `C=CCC(OC(C)=O)[C@@H]1[C@@H](N(Cc2cc3ccccc3o2)C(=O)Cc2ccc(OC)cc2)c2cc(OCCCO)ccc2N1C(=O)c1ccc2ccccc2n1` (stereo not given in full), the z-score in [1] is -1.11; in [2] it was -0.791 (inactive); in [3], 0.472 (inactive); in [5] it was 0.268 (inactive); in assay [6], -0.266 (inactive); in assay [7], 0.945 (inactive). In addition, the z-score in [8] is 0.346 (inactive); in assay [9], -0.0391. Also, the composite z-score in [4] was 0.278 (inactive); in assay [10] it was -0.058.
On to `O=C(NCc1ccccc1)[C@@H]1c2ccccc2C(=O)N(Cc2ccc(OC(F)(F)F)cc2)[C@H]1c1ccc(CO)cc1`, for which the z-score was 0.299 in assay [1]; -0.103 (inactive) in [2]; 0.61 (inactive) in [3]; -0.109 (inactive) in [5]; -0.486 (inactive) in assay [6]; 0.822 (inactive) in assay [7]. Moreover, the results for the z-score in assay [8] and in [9] were 0.387 (inactive) and 1.5, respectively. The composite z-score in assay [4] was -0.197 (inactive); in [10] it was 0.371.
As for `COc1ccc(C(=O)Nc2cccc(CN3C(=O)[C@@]4(O[C@@H](CC(=O)N5CCC[C@H]5CO)[C@H]([Si](C)(C)c5ccc(OC)cc5)[C@H]4C)c4ccccc43)c2)cc1`, the z-score in assay [1] was -0.429; in [2] it was -0.0739 (inactive); in [3], -1.17 (inactive); in assay [5], 1.03 (inactive); in assay [6], 0.844 (inactive); in [7], 0.603 (inactive). The z-score in [8] is 0.274 (inactive); in assay [9], -1.25. In addition, the results for the composite z-score in [4] and in assay [10] were -5.69 (inactive) and 0.147, respectively.
As to `CN1C(=O)C2C(C1=O)C1C=C(CCCO)C2C(C2CC2)N1Cc1cccc(OC(F)(F)F)c1` (stereo not given), the z-score in assay [1] is -0.584; in assay [2] it was -1.13 (inactive); in assay [3], -0.551 (inactive); in assay [5], 0.559 (inactive); in assay [6], 0.132 (inactive); in assay [7], 0.492 (inactive). Besides, the values for the z-score in [8] and in [9] were -0.377 (inactive) and -0.615, respectively. For the same compound, the composite z-score in [4] is -1.75 (inactive); in assay [10], 0.0105.
